Laboratory results taken from PubChem BioAssay AID1030 (National Center for Advancing Translational Sciences (NCATS), 2008).
Values joined by “and” are separate entries in the source; they are usually repeats but may differ in a detail not shown here. Equal values may be shown once. Screen size: about 220,000 compounds; about 16,000 (7.3%) were called active. Roughly 25% stayed inconclusive and do not appear here. The call rests on the fitted dose curve; in most records, active means well fitted inhibition curve with a large enough effect (not every such curve was filed as active); inconclusive means small, poorly fitted or top-dose-only effect, or another doubt; inactive means no such curve, though single readings can be large or run the other way. Only a selection was taken, and actives are over-represented in it overall. Some compounds were tested as several samples or in several runs, with calls that do not always agree.

The compounds below were run against Aldehyde dehydrogenase 1A1 (Homo sapiens) (UniProt P00352) (assay: qHTS Assay for Inhibitors of Aldehyde Dehydrogenase 1 (ALDH1A1)). Conditions: Purified ALDH1A1, NADH fluorescence, propionaldehyde substrate; series mostly up to 75.3 µM.
Potency means the concentration at half of the fitted maximal effect.

Aldehyde dehydrogenase 1A1 (Homo sapiens), sequence (P00352 whole entry, looked up): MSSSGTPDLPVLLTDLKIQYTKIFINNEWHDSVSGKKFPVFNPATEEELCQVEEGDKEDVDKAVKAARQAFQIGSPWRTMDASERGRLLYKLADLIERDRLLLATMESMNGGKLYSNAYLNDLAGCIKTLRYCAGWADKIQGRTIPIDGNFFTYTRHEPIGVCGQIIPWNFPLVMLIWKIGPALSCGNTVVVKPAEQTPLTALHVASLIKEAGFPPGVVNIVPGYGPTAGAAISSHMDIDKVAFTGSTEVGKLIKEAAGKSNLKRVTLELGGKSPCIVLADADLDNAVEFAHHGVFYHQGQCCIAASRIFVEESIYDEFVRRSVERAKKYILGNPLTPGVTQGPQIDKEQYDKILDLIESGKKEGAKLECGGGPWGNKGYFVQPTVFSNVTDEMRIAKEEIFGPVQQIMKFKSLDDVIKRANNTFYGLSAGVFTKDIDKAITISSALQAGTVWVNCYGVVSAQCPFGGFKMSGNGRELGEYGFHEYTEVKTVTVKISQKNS

Potency, active:
O=C(NCc1cccnc1)c1cn(-c2ccccc2)nc1-c1cccs1 3.98 µM, COc1cc(C2CC(=O)N3CN(Cc4ccccc4)CSC3=C2C#N)ccc1OCc1ccccc1 (centres undefined) 10 µM, O=C(Nc1ccccc1Cc1ccccc1)c1ccc2c(c1)SC1=NS(=O)(=O)CCN12 7.94 µM, CCOCC(=O)Nc1ncc(S(=O)(=O)c2ccc([N+](=O)[O-])cc2)s1 3.55 µM, Cc1ccccc1C(=O)N1CCC(C(=O)Nc2ccc(S(=O)(=O)N(C)C(C)C)cc2)CC1 12.6 µM, CCc1ccc(-n2c(=S)sc3c(=O)n(-c4ccccc4OC)c(=S)[nH]c32)cc1 12.6 µM, Cc1cnc(NC(=O)CSc2nnc(-c3ccc(Cl)cc3Cl)n2N)s1 20 µM, Cc1c(S(=O)(=O)O)ccc(N=Nc2c(O)c(C(=O)O)cc3ccccc23)c1Cl 3.55 µM, COCCNC(=S)c1ccc(OC)cc1 20 µM, O=[N+]([O-])c1ccc(N/N=C/c2ccccc2)cc1 14.1 µM, O=C(/C=C/c1cccc([N+](=O)[O-])c1)NCCSCc1ccco1 20 µM, CCCOC(=O)c1[nH]c2c(c1C)C(=O)CC(c1cc(OC)c(OC)c(OC)c1)C2 (centres undefined) 0.355 µM, COC(=O)CNC(=O)c1ccc2c(c1)S(=O)(=O)c1ccccc1C2=O 11.2 µM, CCOc1ccc(CCNC(=O)C(CC)n2nc(C)n3c(cc4sccc43)c2=O)cc1OCC (centres undefined) 31.6 µM, COc1ccc2[nH]c(C)c(CCN(Cc3cccs3)C(=S)Nc3ccccc3OC)c2c1 25.1 µM, Nc1ccccc1Sc1cc(Cl)nnc1Cl 25.1 µM, O=c1c2ccccc2oc2nc3n(c(=O)c12)CCCS3 25.1 µM, Cn1c(=O)c([N+](=O)[O-])c(Oc2ccccc2)c2ccccc21 17.8 µM, CC/C=C/C/C=C/C/C=C/CCCCCCCC(=O)OCC 1.12 µM, c1ccc(COc2ccccc2CNCc2cccnc2)cc1 17.8 µM

Potency, inactive:
Cc1cc(C)n(C(=O)c2ccc(S(=O)(=O)N3CCCC3)cc2)n1, CN(Cc1ccc2nsnc2c1)Cc1nc(Cc2cccc(F)c2)no1, OC(COc1ccccc1)Cn1cc(Br)cn1 (centres undefined), CCCCn1nc(C(=O)OCC(=O)Nc2sccc2C(N)=O)c2ccccc2c1=O, CCCCCCCC/C=C\CCCCCCCC(=O)OC[C@H](CO)OC(C)=O, CCOC(=O)CNc1nc(Cl)nc(Nc2ccccc2)n1, O=C(NNC(=S)NCc1ccccc1)c1ccc(OC(F)F)cc1, CCOC(=O)c1cnc2[nH]c3ccccc3n2c1=O, CCN1CCN(CC(=O)Nc2sc3c(c2C#N)CCC3)CC1, Cc1ccccc1NS(=O)(=O)CCCCC(Cl)(Cl)Cl, Cn1cccc1/C=C1\SC(=O)N(CC(=O)Nc2ccc(F)cc2)C1=O, CS(=O)(=O)N(CC(=O)NCc1ccco1)c1ccc2c(c1)OCO2, COC(=O)CSc1nccc(-c2cccs2)n1, Cc1ccc(C(=O)c2c(NC(=O)c3ccncc3)sc3c2CCCC3)cc1, O=C(NCC1COc2ccccc2O1)C1(c2ccccc2)CCCC1 (centres undefined), O=C(CC12CC3CC(CC(C3)C1)C2)NCc1ccco1, CN(C)/N=C/c1cc(Cl)cc([N+](=O)[O-])c1O, CC(O)CNCCOc1cccc(Oc2ccccc2)c1 (centres undefined), Cc1cccc(S(=O)(=O)CC(=O)Nc2nc(-c3ccccc3)cs2)c1, CCCC(C)C(=O)NCc1ccncc1 (centres undefined), COCCn1c(CN(Cc2ccccc2)Cc2ccccc2)nc2c1c(=O)n(C)c(=O)n2C, C=C1c2cc(CC)ccc2NC(=O)N1c1ccc(C)cc1, Cc1ccc(OCCCn2c(=O)oc3ccccc32)cc1, Cc1c(C(=O)NCc2ccccc2)cnn1-c1ccccc1, Cn1cc(CN2CCC(C(O)CCc3ccccc3)CC2)c(-c2ccccc2F)n1 (centres undefined), CCOC(=O)c1sc(NC(=O)c2ccncc2)nc1C, Cc1cc(=O)[nH]c(SCC(=O)N2c3ccccc3CC2C)n1 (centres undefined), O=C(COC(=O)c1ccncc1)c1ccccc1, CC(CO)NCC12CC3CC(CC(C3)C1)C2 (centres undefined), CC(C)C(c1nnnn1Cc1ccccc1)N1CCC(C(N)=O)CC1 (centres undefined), Cn1c(CCC(=O)OCC(=O)NCc2ccccc2Cl)nc(=O)c2ccccc21, C/C(=N\OC(=O)c1ccccc1)c1c(C)nc2cc(C)ccn12, C=CCC1(CC=C)CCCN1C(=O)CC1C(=O)NCCN1Cc1ccccc1OC (centres undefined), COc1cccc(NC(=O)CN(C)C(C)C(=O)Nc2ccc(C#N)cc2)c1 (centres undefined), Nc1[nH][nH]c(=O)c1N=Nc1ccc2c(c1)OCO2, CC1(C)C2CCC1(C)C(OC(=O)c1ccc(O)cc1)C2 (centres undefined), c1nnc2c3c4c(sc3ncn12)CCC4, CCOC(=O)c1ccc(NC(=O)Cn2nnc(-c3ccc(C)cc3)n2)cc1, CCSc1nc(C)c(CCOc2cccc(C)c2)c(=O)[nH]1, CCOc1cc(C2C(C(=O)OC(C)C)=C(C)NC3=C2C(=O)CCC3)cc([N+](=O)[O-])c1O (centres undefined), O=C(N/N=C/c1ccccn1)c1cccnc1, ClC1(Cl)CC1CSc1ncn[nH]1 (centres undefined), Cc1c(Cl)c([N+](=O)[O-])nn1CC(=O)NCC1CCCO1 (centres undefined), Cc1cccc(C2=N/C(=C/c3cccs3)C(=O)O2)c1, COc1ccc(CCNC(=O)c2cc3sccc3n2C)cc1OC, CCOC(=O)C1=C(C)Nc2sc(C(=O)c3ccc(Br)cc3)c(N)c2C1c1ccc(C(=O)OC)cc1 (centres undefined), Cc1ccc(-c2n[nH]c(=S)n2/N=C/c2cc3c(cc2[N+](=O)[O-])OCO3)cc1, Cc1cc(-c2nnc(CCC(=O)NC(c3ccccc3)c3ccccc3)o2)no1, CC(C)NC(=S)N1CCN(S(C)(=O)=O)CC1, CCc1ccc2c(c1)cc(CN(C(=S)Nc1ccccc1Cl)C1CC1)c1nnnn12, CCOC(=O)C1CCN(S(=O)(=O)c2cc(F)ccc2OC)CC1, Cc1ccc2c(C(=O)CN3CCCC3)c(C)[nH]c2c1, COc1ccc(OC)c(C(c2nnnn2C(C)(C)C)N2CCc3ccccc3C2)c1 (centres undefined), CCN(CCCNC(=O)CSc1cc(=O)n(C)c2cc(Cl)ccc12)Cc1ccccc1, CC(=O)NC(NC(=S)Nc1c(C)n(C)n(-c2ccccc2)c1=O)C(Cl)(Cl)Cl (centres undefined), CCCCOCCCNC(=O)c1ccccc1OCC, O=C(Nc1cccc(C(=O)N2CCCC2)c1)c1ccccc1, COc1cc(CN(C)Cc2nc3cc(C(F)(F)F)ccc3c(=O)[nH]2)ccc1OC(F)F, CC(=O)Nc1sc2c(c1C(c1cccc(F)c1)N1CCN(CCO)CC1)CCCC2 (centres undefined), Cc1ccc(N2C(=O)SC(N(CC(=O)O)c3ccc(C)cc3)C2=O)cc1 (centres undefined), COc1ccc(CCNC(=O)COC(=O)Cc2cc(OC)c(OC)c(OC)c2)cc1, Cc1ccc(NC(=O)c2oc3ccccc3c2C)c([N+](=O)[O-])c1, CCOC(=O)C1=C(C)Nc2nc3ccccc3n2C1c1cccs1 (centres undefined), CCOc1ccc(-c2nnn(CC(=O)N3CCN(c4ccc(OC)cc4)CC3)n2)cc1OCC, O=C(Nc1ccccc1C(=O)N1CCOCC1)c1ccc(CSc2ccccc2)cc1, Cc1[nH]c2ccccc2c1CCN(Cc1cccs1)C(=S)NC(C)(C)C, CCCCC/C=C\C/C=C\CCCCCCCCCC(=O)NCC(=O)O, Cc1cc(N2CCN(C)CC2)nc2ccc(NC(=S)N3CCOCC3)cc12, O=C(CCN1CCN(c2ccccc2)CC1)NNC(=S)Nc1ccccc1, CCOc1ccc(CN(Cc2ccco2)C(c2cccs2)c2nnnn2C(C)(C)C)cc1 (centres undefined), COc1ccc(CN2C(=O)CC(Cc3ccc(C)cc3)C2=O)cc1OC (centres undefined), CCC(CC)NC(=O)CSc1nnc(-c2c[nH]c3ccccc23)o1, O=S(=O)(Cc1noc(-c2ccc(OC(F)(F)F)cc2)n1)c1ccc(F)cc1, CC(NC(=O)CC1SC(N)=NC1=O)c1ccccc1 (centres undefined), CC(=O)c1sc(NC(=O)CCCOc2ccccc2C)nc1C, CN(NC(=O)C1CC(=O)N(c2ccccc2)C1)C1=NS(=O)(=O)c2ccccc21 (centres undefined), C=CCn1c(COc2ccccc2F)nnc1SCC(=O)N1CC(=O)Nc2ccccc21, COc1ccc(-c2nn(-c3ccccc3)cc2/C=C\C(=O)Nc2ccc(C(=O)O)cc2)cc1, COC(=O)Cc1ccc(Oc2ncc(C(F)(F)F)cc2Cl)cc1, Cc1ccc(/C=N\n2c(-c3ccccc3)n[nH]c2=S)s1, COCCNc1cc(NCCOC)c([N+](=O)[O-])cc1[N+](=O)[O-], COc1cccc(NC(=O)Cc2ccc(C)cc2)c1, Cn1c(SCC(=O)NC2CCCCC2)nnc1-c1ccc(N)cc1, Cc1cccc(CNc2cc(-c3ccccc3Cl)ncn2)c1, CCc1ccc(NC(=O)N2CCN(c3ccccc3)CC2)cc1, COCCn1nnnc1C(c1ccccc1Cl)N1CCN(c2ccccc2OC)CC1 (centres undefined), O=C(CSc1nncs1)NC1CCCc2ccccc21 (centres undefined), CCN(C(=O)Cc1nc(N)n[nH]1)C1(C(=O)Nc2ccccc2)CCCCC1

Potency, inactive and 22.4 µM (active):
C[C@@H](C(=O)Nc1ccc2ccccc2c1)[C@@H]1C[C@@]1(C)[C@@H](NC(=O)c1cccnc1)c1ccccc1
